Results on 40 compounds are retold here after PubChem BioAssay (Tox21).

SMILES strings stand for the structures. Results filed as inconclusive are left out. A structure can be active in one record and inactive in another. Activity calls are given as the source filed them. Calls come from the whole dose curve.
Potency is the fitted concentration of half-maximal effect.

The experiment in a line: qHTS assay to identify small molecule agonists of the AP-1 signaling pathway - cell viability counter screen (AID 1159525). Note: nearly all actives have a fitted effect of over 55% in size. The note with it: ME-180 (cervical carcinoma) AP-1-bla cells viability, ATP luminescence, 5 h; series mostly up to 76.8 µM; viability change, negative = cytotoxic: at the top concentration. The source says:
National Center for Advancing Translational Sciences [NCATS]
NIH Chemical Genomics Center [NCGC]
U.S. Environmental Protection Agency [EPA]
National Institutes of Environmental Health Sciences [NIEHS]
National Toxicology Program [NTP]
U.S. Food and Drug Administration [FDA]
Activator protein-1 (AP-1), a transcription factor, plays an important role in tumor genesis by regulating genes involved in cell proliferation, differentiation, apoptosis, and angiogenesis. AP-1 activity is induced by a complex network of signaling pathways that involves extracellular signals, such as growth factors. The AP-1 protein complex formed from c-Fos and c-Jun binding to the AP-1 response element results in transcriptional activation of genes containing such elements within their promoter.
Low molecular weight molecules have been discovered and developed to modulate various components of these signaling pathways, for example, MAP kinase inhibitors. However, many points of pathway modulation remain untested due to the lack of chemical probes making this signaling locus of general interest.
Using a beta-lactamase reporter-gene under control of the AP-1 response element, a cell-based assay [CellSensor(TM) AP-1-bla ME-180 developed by Invitrogen Corp.] was used to measure EGF-induced signaling. The Tox21 10K library compounds were measured for their ability to positively modulate the action of EC50 EGF on reporter gene activity. Compounds were screened in a 15-pt titration series in 1536-well format. The cytotoxicity of the Tox21 compound library against this cell line was tested in parallel by measuring the intra cellular ATP content in the same wells.
Tox21 Assay Protocol Summary:
2500 cells/5uL in Opti-MEM medium containing 0.5% dialyzed FBS, 0.1 mM NEAA, 1 mM sodium pyruvate and 10 mM HEPES was dispensed into 1536-well black wall/clear bottom plates using a Multidrop dispenser and cells were cultured at 37 degrees Celsius overnight. Next day 23 nL of compounds dissolved in DMSO, positive controls or DMSO were delivered to each well using a pin tool. The plates were incubated at 37 degrees Celsius for 5 hours. 1 uL of LiveBLAzerTM B/G FRET substrate (Solution A+B+C+D) was added to each well using a Flying Reagent Dispenser. After incubated at room temperature for 2.5 hours the plates were measured on an EnVision plate reader at Excitation 405nm, Emission1=460nm and Emission 2=530nm. The %Activity was determined from the ratio of 460nm/530nm.
After the plates were read for Beta-Lactamase assay on Envision; 3 ul Cell Titer Glo (Promega) was added to measure the cytotoxicity and the plates were then incubated at RT in dark for 30 min. The luminescence was read on ViewLux (Perkin Elmer, Shelton, CT) using 6 sec exposure. ViewLux data was expressed as relative luminescence units.
For primary data analysis, raw plate reads for each titration point were first normalized relative to […] EGF control (100%) and DMSO only wells (basal, 0%).
For primary data analysis for viability assay, raw plate reads for each titration point were first normalized Tetra n-octyl ammonium bromide control (-100%) and DMSO (control, 100%).
Background: qHTS replaces the single test concentration by a dilution series.
`CCCCCOC(=O)CCCC`: the “viability change, negative = cytotoxic” value was -0.234% (inactive).

Regarding `O=c1cc(-c2ccc(O)cc2)oc2cc(O)cc(O)c12`, the Potency entry is “inactive”.

For `N#CC1(c2ccc(F)cc2)CCC(=O)CC1`, the “viability change, negative = cytotoxic” value is -1.1% [at 35.3 µM] (inactive).

As to `CCC1=C[C@@H]2CN(C1)Cc1c([nH]c3ccccc13)[C@@](C(=O)OC)(c1cc3c(cc1OC)N(C)[C@H]1[C@@](O)(C(=O)OC)[C@H](OC(C)=O)[C@]4(CC)C=CCN5CC[C@]31[C@@H]54)C2`, the “viability change, negative = cytotoxic” value is 0.58% [at 35.3 µM] (inactive).

For the compound `O=C(O)c1cc(O)c2c(c1)C(=O)c1cccc(O)c1C2=O`, the “viability change, negative = cytotoxic” value was 2.44% (inactive).

For the compound `NC(=NCCCCCCN=C(N)/N=C(\N)Nc1ccc(Cl)cc1)/N=C(\N)Nc1ccc(Cl)cc1`, the Potency is 34.3 µM (active) and inactive.

Take `CCCCN1C(=O)[C@@H]([C@H](O)C2CCCCC2)NC(=O)C12CCN(Cc1ccc(Oc3ccc(C(=O)O)cc3)cc1)CC2`: the “viability change, negative = cytotoxic” value was -4.81% (inactive).

Turning to `CC(C)c1ccc2c(c1)CC[C@H]1[C@](C)(CN)CCC[C@]21C`, the Potency is 54.9 µM (active).

Turning to `COC(=O)c1cc(Cl)ccc1OC`, the “viability change, negative = cytotoxic” value is 12.3% [at 35.3 µM] (inactive).

Consider `O=c1[nH]sc2ccccc12`, for which the Potency was 34.7 µM (active).

`CC1=NC(C)OC1C` (stereo not given): the “viability change, negative = cytotoxic” value was 10.4% (inactive).

As to `CCCCCCCC/C=C\CCCCCCCCOCCO`, the Potency is 25.4 µM (active).

In the case of `CCCCc1oc2ccc(NS(C)(=O)=O)cc2c1C(=O)c1ccc(OCCCN(CCCC)CCCC)cc1`, the Potency is 19 µM (active).

For the compound `C=C(C)C(=O)OCC[N+](C)(C)C`, the “viability change, negative = cytotoxic” value was -10.3% (inactive).

Consider `CCCCN(CCCC)C(=O)N(CCCC)CCCC`, for which the “viability change, negative = cytotoxic” value is 4.55% (inactive).

Regarding `COc1cc(/C=C/C(=O)O[C@H]2CC[C@]34C[C@]35CC[C@]3(C)[C@@H]([C@H](C)CCC=C(C)C)CC[C@@]3(C)[C@@H]5CC[C@H]4C2(C)C)ccc1O`, the “viability change, negative = cytotoxic” value is -2.72% [at 35.3 µM] (inactive).

Take `Cc1c(C)c2c(c(C)c1O)CCC(C)(COc1ccc(CC3SC(=O)NC3=O)cc1)O2` (stereo not given): the Potency result was “inactive”.

For the compound `C[n+]1cc2c3c(ccc2c2ccc4cc5c(cc4c21)OCO5)OCO3`, the Potency is 2.08 µM (active).

Turning to `Cc1cc(O)c2ccccc2c1O`, the Potency is 10.7 µM (active).

`CCOC(=O)O[C@]1(C(=O)OCCl)CC[C@H]2[C@@H]3CCC4=CC(=O)C=C[C@]4(C)[C@H]3[C@@H](O)C[C@@]21C`: the “viability change, negative = cytotoxic” value was 1.88% [at 35.3 µM] (inactive).

As to `Cc1ccc(-n2nc(C(C)(C)C)cc2NC(=O)Nc2ccc(OCCN3CCOCC3)c3ccccc23)cc1`, the “viability change, negative = cytotoxic” value is -12.2% [at 35.3 µM] (inactive).

Take `CSc1ccc2c(c1)C(N1CCN(C)CC1)Cc1ccccc1S2` (stereo not given): the “viability change, negative = cytotoxic” value was -7.4% [at 35.3 µM] (inactive).

Take `N=C1N=C(N)c2cc3ccccc3cc21`: the Potency was 49 µM (active).

With `CCC(N)(CO)CO`, the “viability change, negative = cytotoxic” value was 6.68% (inactive).

With `CCCC(=O)OC[C@@H](OC(=O)CCC)[C@@H](OC(=O)CCC)[C@H](Cn1c2nc(=O)[nH]c(=O)c-2nc2cc(C)c(C)cc21)OC(=O)CCC`, the “viability change, negative = cytotoxic” value is 2.74% [at 35.3 µM] (inactive).

Take `Clc1ccc2cc3ccccc3cc2c1`: the “viability change, negative = cytotoxic” value is 0.045% (inactive).

Take `C[n+]1ccn(Cc2ccccc2)c1`: the “viability change, negative = cytotoxic” value was -6.86% (inactive).

With `COC(=O)C1=C(C)NC(C)=C(C(=O)OCC(C)C)C1c1ccccc1[N+](=O)[O-]` (stereo not given), the Potency is 24.5 µM (active) and inactive.

For the compound `N=C1C=CC(=C(c2ccc(N)cc2)c2ccc(N)cc2)C=C1`, the “viability change, negative = cytotoxic” value was -9.63% (inactive).

As for `CCCCCCCC[N+](CCCCCCCC)(CCCCCCCC)CCCCCCCC`, the Potency is 15.5 µM (active).

With `COc1ccc(-c2ccc3cc(C(=O)O)ccc3c2)cc1C12CC3CC(CC(C3)C1)C2`, the “viability change, negative = cytotoxic” value is -8.43% [at 35.3 µM] (inactive).

As to `O=C1C=CC(=O)N1c1ccc(Cc2ccc(N3C(=O)C=CC3=O)cc2)cc1`, the Potency was 24.5 µM (active).

Regarding `c1ccc(CSCc2ccccc2)cc1`, the “viability change, negative = cytotoxic” value was -13.7% (inactive).

As to `CCCCCCCCCCn1cc[n+](CCCCCCCCCC)c1C`, the Potency is 39 µM (active).

For the compound `OCc1c[nH]c2ccccc12`, the “viability change, negative = cytotoxic” value is -2.6% (inactive).

As for `CS(=O)(=O)CCNCc1ccc(-c2ccc3ncnc(Nc4ccc(OCc5cccc(F)c5)c(Cl)c4)c3c2)o1`, the Potency was 21.3 µM (active).

As to `COc1ccc(C(=O)/C(Br)=C\C(=O)O)cc1`, the “viability change, negative = cytotoxic” value was 1.52% (inactive).

Take `CCc1oc2ccccc2c1C(=O)c1cc(Br)c(O)c(Br)c1`: the “viability change, negative = cytotoxic” value was 2.25% [at 35.3 µM] (inactive).

For the compound `Oc1ccc(N=Nc2ccccc2)cc1`, the “viability change, negative = cytotoxic” value was -23.6% (inactive).

As to `CCCCCCCCCCCCCCCCCC[N+](C)(C)Cc1ccccc1`, the Potency was 39.3 µM (active).
